Compound activity: PubChem, National Center for Advancing Translational Sciences (NCATS)
Rows were chosen to be rich in hits. Some 7.6% of all compounds tested hit in one or more screens of this group.
MCF10A rereplic = induces DNA re-replication in MCF 10a normal breast cells | hit rate 2.9% among 350,000 | AID 624296 | MCF 10A DNA re-replication, Hoechst nuclear intensity, 48 h | Potency, µM (highest dose often 46.1 µM), without a hit: top-dose activity, positive = re-replication, hits mostly activators; note: potency is the fitted concentration of half-maximal effect; % of control where 0% means no effect; nearly all actives have a fitted effect of over 50% in size
KCNH2 WT inh = blocks the wildtype human KCNH2 potassium channel | Q12809 | U2OS, BacMam KCNH2, thallium flux FluxOr; stronger effect = lower value | activity change, % at 1.84 µM | hit rate 0.37% among 340,000 | AID 720551;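 active = maximum activity change below -70%; inconclusive = maximum activity change between -70% and -50%; inactive = maximum activity change above -50%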; note: % is set by controls: 0 for no effect and ±100 for the full control effect
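U2OS cells were transduced with wild-type KCNH2 virus (2.03 x 10^8 / mL) for 4 h at room temperature, then cultured overnight at 37 C. Thallium flux was read with FluxOr dye. Rate constants were normalized to DMSO controls.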
KCNH2 3.1 inh = blocks the human KCNH2 3.1 channel isoform | U2OS KCNH2 3.1, thallium flux FluxOr; stronger effect = lower value | activity change, % (tested at about 1.8 µM) | hit rate 0.95% among 340,000 | AID 720553;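 active = maximum activity change below -70%; inconclusive = maximum activity change from -70% to -50%; inactive = maximum activity change above -50%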;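 note: thallium influx rate constant from kinetic fluorescence after stimulation buffer; % is set by controls: 0 for no effect and ±100 for the full control effect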
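Virally transduced U2OS (3.1 isoform, 4 h infection in dark at RT) → overnight 37 C → FluxOr + Red40 in HBSS/HEPES, 45 min → stimulation buffer, 2 min kinetic read → rate constant vs DMSO controls.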
KB-V1 MDR tox = kills drug-selected multidrug resistant KB-V1 cells | KB-V1 MDR cells viability, CellTiter-Glo, 72 h | AID 1347076 | hit rate 3.4% among 400,000 | Potency, µM (doses to about 46.1 µM), hits mostly cytotoxic; note: potency is the fitted concentration of half-maximal effect; % is set by controls: 0 for no effect and ±100 for the full control effect; nearly all actives have a fitted effect of over 60% in size
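Cytotoxicity toward P-gp-expressing KB-V1 cells was determined as loss of CellTiter-Glo luminescence after 72 h at 37 degrees C. Compounds were tested in quantitative HTS format across a concentration range, with curves fitted to normalized data.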
SW480 rereplic = DNA re-replication induction in SW480 cells | SW480 DNA re-replication, Hoechst DNA content imaging, 48 h | Potency, µM (titrated, usually from 46.1 µM), without a hit: top-dose re-replication activation, most hits filed as activators | hit rate 1.8% among 340,000 | AID 624297; note: potency is the fitted concentration of half-maximal effect; % of control where 0% means no effect; nearly all actives have a fitted effect of over 55% in size
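Compounds, transferred as 23 nL by pin tool, were incubated with cells for 48 hr; DNA content per nucleus was then quantified by Hoechst staining and fluorescence plate imaging.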
KB-3-1 tox = kills parental KB-3-1 adenocarcinoma cells | KB-3-1 viability, CellTiter-Glo ATP luminescence, 72 h | Potency, µM (doses to about 46.1 µM), actives largely listed as cytotoxic | hit rate 1.4% among 400,000; note: potency is the fitted concentration of half-maximal effect; % is set by controls: 0 for no effect and ±100 for the full control effect; nearly all actives have a fitted effect of over 60% in size
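Cytotoxicity in the drug-sensitive parental line KB-3-1 was scored as loss of CellTiter-Glo luminescence following 72 h incubation with compound. Values come from curve fitting of normalized concentration-response data.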
* = called active by the depositor; i = inactive; ? = inconclusive; nt = no result given; ! = repeats disagree; [ ] = another dose, or the depositor's remark. Unless noted, calls come from the whole dose curve; as a rule, active = well fitted curve in the direction sought with a large enough effect; inconclusive = small, poorly fitted or top-dose-only effect, or another doubt; inactive = no such curve, though single readings can be large; an effect the other way counts as inactive or inconclusive.

SMILES	MCF10A rereplic	KCNH2 WT inh	KCNH2 3.1 inh	KB-V1 MDR tox	SW480 rereplic	KB-3-1 tox
Cn1c(=O)c(=O)n(C)c2cc(N3CCCCC3)c(NS(=O)(=O)c3ccc(Br)cc3)cc21	-1%	-2	-1	i	7.3µM*	i
Cc1cccc(Cn2c(Cc3ccccc3)nc3ccccc32)c1	24%	-2	2	21µM*!	0%	i
CCOc1ccccc1OCCCC(=O)N1CCN(S(=O)(=O)c2ccccc2C#N)CC1	nt	-1	2	i	nt	i
NS(=O)(=O)c1ccc(CCNC(=O)CSc2nc3ccccc3c(=O)n2CCN2CCOCC2)cc1	4%	-11	-10	i	-2%	i
CC(=O)C1(O)C(C)CC2C3CCC4CC(O)CCC4(C)C3=CCC21C (stereo not given)	18µM*	-11	-1	i	?	i
Cc1nc2ccccn2c1C(=O)N/N=C/c1ccccc1	7%	-9	-1	i	-3%	i
Clc1ccc(COn2c(-c3ccccc3)nc3ccccc32)cc1	21µM*	3	-14	?	?	?
Cc1ccc(-c2cnc(C(O)c3c(C)cccc3C)[nH]2)cc1 (stereo not given)	nt	nt	nt	?	nt	i
COc1ccc(C(=O)NNC(=S)NC(=O)c2cccs2)cc1	?	-1	17	i	14%	?
O=C(NCCOc1ccccc1)c1n[nH]c(=O)c2ccccc12	20%	13	7	23µM*	-3%	i
CC(Oc1ccc(Cl)cc1)C(=O)N1CCN(C(=O)c2ccco2)CC1 (stereo not given)	-5%	-129*	-164*	21µM*	-10%	i
COc1ccccc1CNc1nc(NCc2ccccc2F)c2sccc2n1	nt	nt	nt	18µM*	nt	?
O=C(Nc1ccc(Cl)cn1)c1ccccc1SCc1ccccc1	4%	4	-1	i	-14%[9.22 µM]	i
CS(=O)(=O)N1CCCC(C(=O)N2CCc3ccccc3C2)C1 (stereo not given)	2.9µM*	5	9	i	10µM*	i
CCOC(=O)C1(Cc2ccc(Cl)cc2)CCN(Cc2cn(CC)nc2C)CC1	6%	3	-17	i	2%	i
Cc1cc(NC(=O)c2c(F)cccc2F)n(-c2nc3ccccc3[nH]2)n1	12µM*	1	-11	i	8.2µM*	?
CC(=O)Nc1nonc1NC(=O)CSc1nc2ccccc2o1	-3%	7	-11	i	21µM*	i
COc1ccc(N2CCN(C(=O)NCc3ccc(C)cc3)CC2)cc1	?	2	-14	5.8µM*	?	0.52µM*
Cc1nc(SCC(=O)O)c2oc3ccccc3c2n1	584%[0.0737 µM]	-7	10	i	-2%	i
O=C(c1ccc2c(c1)N(Cc1ccccc1)C(=O)CS2)N1CCOCC1	12%	28	15	15µM*	-1%	i
COC(=O)c1ccccc1NC(=O)Nc1ncccc1C	2%	nt	-10	i	21µM*	i
CCCCCc1c(-c2cccc(OC)c2)ncn1CCc1ccccc1OC	nt	nt	nt	16µM*	nt	?
O=C(Nc1ncccn1)C1c2ccccc2Oc2ccccc21	2%	1	-7	?	6%	i
CCOC(=O)c1ccc(NC(=O)COc2ccccc2CNCCc2ccccc2)cc1	2.3µM*	12	?	i	-12%	i
CCN1CCN(C(=O)c2ccc3c(c2)N(Cc2cc(C)ccc2C)C(=O)c2ccccc2S3=O)CC1 (stereo not given)	nt	nt	nt	i	nt	i
SMILES	MCF10A rereplic	KCNH2 WT inh	KCNH2 3.1 inh	KB-V1 MDR tox	SW480 rereplic	KB-3-1 tox
CCCCNC(=O)C(NC(=O)Cc1cc(OC)cc(OC)c1)C(=O)c1ccccc1 (stereo not given)	nt	nt	nt	?	nt	i
CC(C)C[C@H](NC(=O)c1nc[nH]c1C(=O)NCCCCCNC(=O)OC(C)(C)C)C(=O)OC(C)(C)C	14%	-1	24	?	?	?
COc1ccccc1C(CCNCc1ccc(N(C)C)cc1)c1ccc(OC(C)C)cc1 (stereo not given)	17%	-2	-15	i	?	?
C[Si](C)(C)O[Si](C)(C)C	1%	nt	nt	nt	-3%	nt
Cc1ccc(-c2[nH]nc(N)c2N=Nc2cccc(Cl)c2C)cc1	21µM*	-8	-3	?	?	?
O=[N+]([O-])c1ccc(C2=CSC3=NCCN23)cc1	1%	-3	0	?	-4%	i
COC(=O)C(CCSC)Nc1ncnc2onc(-c3ccc(F)cc3)c12 (stereo not given)	nt	nt	nt	?	nt	i
COc1ccc(Cn2c(CCC(=O)Nc3ccc(CC#N)cc3)nc3cccnc32)cc1	16%	5	7	2.6µM*	11%	i
Cc1cccc(C2=NN(c3ccccc3)[C@H](CO)[C@H]2c2ccc(F)cc2)c1	?	-5	-2	i	5.2µM*	i
COc1ccc2c(CNCc3cccs3)c(C(=O)O)n(Cc3ccc(F)cc3)c2c1	nt	nt	nt	i	nt	16µM*
CCN(CC(=O)Nc1c(F)cccc1F)C(=O)c1ccc(Cl)c(S(=O)(=O)N2CCCC2)c1	7%	2	3	i	?	i
O=C(Cc1ccc(Cl)cc1)OCC(=O)c1ccc[nH]1	0%	5	-9	i	-27%	i
C#CCOCCOCCOCCNc1nc(N2CCN(C(=O)CCCCCCCCCCNC(=O)Cn3cc(C[C@@H](C)O)nn3)CC2)nc(N2CCN(C(=O)CCCCCCCCCCNC(=O)[C@H](CO)n3cc(CCCSC)nn3)CC2)n1	6.5µM*	6	4	?	8%	i
O=C(Cc1cccs1)Nc1nnc(CCc2ccccc2)s1	0%	-7	10	18µM*	-1%	i
COc1ccc2c(c1)-c1nc(NC(=O)c3ccco3)sc1CC2	?	1	-37	13µM*	4%	i
COc1ccc(N2CCN(C(=O)C(=O)c3ccc(F)cc3)CC2)cc1	nt	nt	nt	?	nt	i
N#CCSc1nc(Nc2ccc3c(c2)OCO3)c2ccccc2n1	?	7	4	15µM*	1%	i
Cc1c(C(=O)NCc2ccccn2)oc2ccccc12	-8%	2	-2	i	-1%	i
CC(C)OCCCn1c(=N)c(C(N)=S)cc2c(=O)n3ccccc3nc21	9.2µM*	10	-7	?	5.8µM*	i
O=C(NNC(=O)c1cccnc1SCc1cccc([N+](=O)[O-])c1)c1cccnc1	1%	0	1	?	-7%	i
